Screening results (PubChem BioAssay)
Only some compounds are listed: those with a hit (about 10% of all), similar ones and a draw of the others.
PNC assembly inh – High Content Assay for Compounds that inhibit the Assembly of the Perinucleolar Compartment. PC3M PTB-GFP, PNC prevalence imaging, 16 h; active compounds read low. activity change (PNC), negative = inhibition, % at 10 µM. 140,000 tested, 3.1% active. AID 2417, 2010;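 active means readout at or below -70, meaning at least 70% loss of cells showing the perinucleolar compartment, a nuclear body marking cancer cells; inconclusive means readout between -30 and a set limit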;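 further: plate controls were DMSO wells for no effect and camptothecin positive control wells for full effect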
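Compounds are pinned in duplicate onto adhered PC3M cells stably expressing GFP-tagged PTB and incubated 16 h at 37 C. Cells are then fixed, nuclei stained with Hoechst, and PNC-positive cells counted.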
HPGD block – qHTS Assay for Inhibitors of HPGD (15-Hydroxyprostaglandin Dehydrogenase); purified HPGD, NADH fluorescence kinetic, PGE2 substrate; 15-hydroxyprostaglandin dehydrogenase [NAD(+)] (Homo sapiens), P15428; 150,000 tested, 4.3% active; Potency, µM, without a hit: at the top dose activity change, negative = inhibition, hits mostly inhibitors; AID 894, 2007; further: potency means the concentration at half of the fitted maximal effect
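NADH formation kinetics: reaction with 30 uM PGE2 and 1 mM NAD+ (final), 20 nM enzyme, Tris-HCl pH 8 with Tween 20, after 15 min compound preincubation at room temperature. Fluorescence change, last versus first of five reads.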
Lamin A splicing – qHTS Assay for Modulators of Lamin A Splicing; Potency, µM (highest dose often 46.1 µM), inactives show at the highest dose ratio change, negative = inhibition, most hits filed as inhibitors; HeLa LMNA splicing GFP/RFP minigene ratio, 48 h; 200,000 tested, 0.01% active; active means well fitted inhibition curve with a large enough effect in the signal ratio, with a control signal flat, not every such curve was filed as active; inconclusive means small, poorly fitted or top-dose-only effect, or effect the other way, or a change in a side signal; the % refers to the signal ratio; further: potency means the concentration at half of the fitted maximal effect
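S3 HeLa cells stably expressing lamin A-EGFP splicing minigene plus DsRed2, 600 cells/well, 48 h compound exposure at 37C. Laser-scanning cytometry; analysed as GFP (500-530 nm)/RFP (575-640 nm) total intensity ratio; 0.5% DMSO vehicle.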
ALDH1A1 block – qHTS Assay for Inhibitors of Aldehyde Dehydrogenase 1 (ALDH1A1) | Aldehyde dehydrogenase 1A1 (Homo sapiens), P00352 | Purified ALDH1A1, NADH fluorescence, propionaldehyde substrate | Potency, µM (series often up to 75.3 µM), without a hit: top-dose activity, negative = inhibition, hits mostly inhibitors | 220,000 tested, 7.3% active | AID 1030, 2008;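 further: potency means the concentration at half of the fitted maximal effect; plate controls were no enzyme wells and a reference inhibitor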
Target sequence (P00352 whole entry, looked up): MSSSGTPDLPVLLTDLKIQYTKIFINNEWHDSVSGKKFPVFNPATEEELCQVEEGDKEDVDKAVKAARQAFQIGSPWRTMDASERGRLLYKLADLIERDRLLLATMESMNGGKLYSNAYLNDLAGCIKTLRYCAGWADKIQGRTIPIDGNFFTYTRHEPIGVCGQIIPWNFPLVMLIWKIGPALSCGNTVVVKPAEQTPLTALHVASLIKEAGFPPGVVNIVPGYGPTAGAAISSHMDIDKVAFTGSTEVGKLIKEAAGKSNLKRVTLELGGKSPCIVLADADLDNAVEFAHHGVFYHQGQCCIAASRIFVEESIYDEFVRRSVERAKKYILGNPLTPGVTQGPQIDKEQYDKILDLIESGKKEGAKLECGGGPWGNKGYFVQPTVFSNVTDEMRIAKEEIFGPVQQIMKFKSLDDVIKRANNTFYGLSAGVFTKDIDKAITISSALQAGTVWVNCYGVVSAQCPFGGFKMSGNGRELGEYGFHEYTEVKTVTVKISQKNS
Luc counter – Counterscreen for Luciferase (Kinase-Glo TM) Inhibition | Luciferin 4-monooxygenase (Photuris pensylvanica), Q27757 | Kinase-Glo luciferase, ATP luminescence, 8 min | Potency, µM (series often up to 38.3 µM), without a hit: top-dose activity change, negative = inhibition, most hits filed as inhibitors | 200,000 tested, 0.28% active | AID 1379, 2008; active means well fitted inhibition curve with a large enough effect; inconclusive means small, poorly fitted or top-dose-only effect; further: potency means the concentration at half of the fitted maximal effect; nearly all actives have a fitted effect of over 60% in size
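Light output from Kinase-Glo luciferase with luciferin and 10 uM ATP in 50 mM imidazole pH 7.2, KCl, MgCl2, Tween 20, BSA; compound pin-delivered, 8-min ambient incubation, then luminescence read.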
Active calls of the source: *; ? = inconclusive; / = no result given; [ ] = remark or other dose. Unless noted, the call rests on the fitted dose curve; in most records, active means well fitted inhibition curve with a large enough effect (not every such curve was filed as active); inconclusive means small, poorly fitted or top-dose-only effect, or another doubt; inactive means no such curve, though single readings can be large or run the other way. Unless noted, on the % scale 0 is the no-effect control and ±100 the full control effect.

SMILES | PNC assembly inh | HPGD block | Lamin A splicing | ALDH1A1 block | Luc counter
CCN(CC)S(=O)(=O)c1ccc(-c2nnc(SCC(=O)Nc3nc(C)cs3)o2)cc1 | -106* | -8% | -2% | -5% | -1%
COc1cccc(C2CC(=O)Nc3c2c(=O)nc2c(C)cccn32)c1OC (stereo not drawn) | / | / | 4%[46 µM] | / | /
COc1ccc(NC(=O)c2oc3ccc(S(=O)(=O)N4CCC5(CC4)OCCO5)cc3c2C)cc1Cl | / | / | -13%[46 µM] | / | /
Cc1ccc(C(=O)CSc2nnc(-c3ccccc3N)n2C)cc1 | -17 | -22% | ? | 11µM* | -5%
CNC(=O)C1CCC(Cn2c(=O)c3sccc3n(CC(=O)Nc3ccc(C)cc3C)c2=O)CC1 (stereo not drawn) | / | / | 18%[46 µM] | / | /
COC(=O)C1=C(O)/C(=C\c2cc(C)n(-c3ccccc3C)c2C)N=C1C | ? | -20% | -9% | ? | -8%
c1nc2nc3c(c(N4CCOCC4)n2n1)CCCC3 | -107* | -12% | ? | 3% | -1%
CN(C)/C=N/c1sc2c(c1C#N)CC(C)(C)NC2(C)C | ? | -7% | -8% | 7% | -3%
COc1cc(-c2cc(OC)c3c(C)oc(C)c3c(=O)c2)ccc1OC(=O)c1cccc(C)c1 | / | / | 1%[46 µM] | / | /
CN1/C(=C\C(=S)NC(=O)c2ccc([N+](=O)[O-])cc2)C(C)(C)c2ccccc21 | -10 | -1% | -17% | 35µM* | -4%
CC(=O)c1sc(NC(=O)c2ccco2)nc1-c1ccccc1 | 3 | 11µM* | -8% | 2% | 5%
CN(C)c1cccc(C(=O)Nc2nc3ccc(S(=O)(=O)N4CCCC4)cc3s2)c1 | / | / | -6%[46 µM] | / | /
CS(=O)(=O)N(CC(=O)NCc1ccccc1)Cc1ccc(Cl)cc1 | 10 | -2% | 11% | 8% | -2%
CC(=O)SC(C)CC(=O)NCc1ccccc1 (stereo not drawn) | -25 | 28µM* | 14% | 1% | -2%
C#CCn1cnc2c(cnn2-c2ccc(C)c(C)c2)c1=O | -9 | -16% | -5% | 14µM* | -2%
CC(=O)Nc1nc(=S)ss1 | 22 | 25µM* | 7% | 3.2µM* | 2%
O=[N+]([O-])c1cccc(Cl)c1 | / | -7% | / | 25µM* | /
COC(=O)c1ccc(NC(=O)CC2C(=O)N(c3ccccc3)C(=O)N2C2CCCC2)cc1 (stereo not drawn) | / | / | 3%[46 µM] | / | /
O=C(Nc1ccccc1)NC1(C(=O)NCc2cccs2)CCCCC1 | -96* | ? | -6% | ? | 3%
Cc1[nH]c(-c2ccc3c(c2)OCO3)nc1C(=O)O | ? | ? | 6% | ? | 11µM*
Cc1cc(C)c2sc(NC(=O)c3ccc(S(=O)(=O)N4CCOCC4)cc3)nc2c1 | / | / | 20%[46 µM] | / | /
CN(/N=C/c1cccnc1)c1cnc2ccccc2n1 | / | / | 19%[46 µM] | 9% | 0%
Cc1ccc(-n2nc(C)c3nc(CCC(=O)Nc4cccc(F)c4)c(=O)n(C)c32)cc1 | / | / | -10%[46 µM] | / | /
Cc1ccc(S(=O)(=O)N[C@H]2COC(=O)[C@@H](Cc3ccccc3)NC(=O)[C@@H](C)COC(=O)C/C=C\[C@@H]2C)cc1 | / | / | / | 1%[13.5 µM] | /
CCOC(=O)C(CC)Sc1nnc2[nH]c(=O)cc(C)n12 (stereo not drawn) | / | / | 2%[46 µM] | / | /
SMILES | PNC assembly inh | HPGD block | Lamin A splicing | ALDH1A1 block | Luc counter
CC(=O)Nc1ccc(S(=O)(=O)NCCNc2ccccc2[N+](=O)[O-])cc1 | / | / | / | 4.5µM* | 4%
c1ccc(-c2csc3ncnc(NCCN4CCOCC4)c23)cc1 | 9 | -13% | ? | -16% | 0%
C/C(=N\S(=O)(=O)c1ccc(C)cc1)NC(=S)Nc1ccc(C)cc1 | / | / | -5%[46 µM] | ? | 2%
Oc1csc(Cc2nc(-c3ccccc3F)cs2)n1 | / | / | / | 18µM* | -12%
C/C(=N\NC(=O)c1ccc(NS(=O)(=O)c2cccs2)cc1)c1ccc(Cl)cc1 | -89* | -9% | 4% | -6% | 3%
CCCC1(C(=O)O)NC(c2ccccc2O)C2C(=O)N(Cc3ccccc3)C(=O)C21 (stereo not drawn) | -110* | -9% | -1% | 2% | -2%
